# Reference: PMC5700166
# Substitutions are numbered along the chain they refer to.
# Legend:
# Assay in all cases: protein-binding microarray (PBM); PBM: ~300 nM protein, 6 mM HEPES pH 7.8, 80 mM KCl, 0.5 mM EDTA, 0.5 mM EGTA, 6% glycerol, 35 ng/ul poly-dIdC, 1% milk, 1 h, room temperature; Ap Aiptasia and Nv Nematostella (sea anemones) / Co Capsaspora / Aq Amphimedon (sponge) / Dm Drosophila / Hu human; RHD is the Rel homology domain; high values mean tight binding
# Conditions in all cases: dsDNA, one strand shown
# GST-Ap-NF-kB RHD = target: T1, GST-Ap-NF-kB RHD (Exaiptasia pallida (Aiptasia), UniProt A0A913YAJ5 2-422)
# T1 sequence: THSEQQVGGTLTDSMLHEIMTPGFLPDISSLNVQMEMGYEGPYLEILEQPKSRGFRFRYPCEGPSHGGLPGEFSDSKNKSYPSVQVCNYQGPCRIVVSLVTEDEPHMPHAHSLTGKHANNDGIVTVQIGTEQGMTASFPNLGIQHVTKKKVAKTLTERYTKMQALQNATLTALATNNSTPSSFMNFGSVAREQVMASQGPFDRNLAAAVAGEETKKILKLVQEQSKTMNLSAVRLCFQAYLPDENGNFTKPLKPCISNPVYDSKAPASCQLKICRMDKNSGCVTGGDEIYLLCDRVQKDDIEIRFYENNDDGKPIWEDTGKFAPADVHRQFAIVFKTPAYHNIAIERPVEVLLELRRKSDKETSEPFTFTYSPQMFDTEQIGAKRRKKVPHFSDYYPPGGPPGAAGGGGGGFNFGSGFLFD
# [1] = target: T2, GST-Nv-NF-kB (Cys allele) (Nematostella vectensis, UniProt E5G601 2-411)
# T2 sequence: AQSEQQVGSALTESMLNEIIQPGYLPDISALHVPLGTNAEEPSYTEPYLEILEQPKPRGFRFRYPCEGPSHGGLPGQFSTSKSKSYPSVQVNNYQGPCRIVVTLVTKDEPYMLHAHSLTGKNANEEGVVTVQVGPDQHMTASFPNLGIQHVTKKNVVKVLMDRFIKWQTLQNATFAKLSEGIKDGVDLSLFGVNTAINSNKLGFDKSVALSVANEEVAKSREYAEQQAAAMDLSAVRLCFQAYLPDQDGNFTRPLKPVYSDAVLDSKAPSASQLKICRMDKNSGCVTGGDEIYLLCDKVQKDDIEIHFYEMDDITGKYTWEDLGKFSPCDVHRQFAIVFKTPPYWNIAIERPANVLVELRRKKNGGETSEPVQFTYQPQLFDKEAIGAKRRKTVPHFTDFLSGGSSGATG
# [2] = target: T3, GST-Nv-NF-kB (Ser allele) (Nematostella vectensis, UniProt A7UNT2 2-411)
# T3 sequence: T2 sequence with Q21R, C66S, S207N, E215Q, V217A, E225K, A268E, D399E
# GST-Co-NF-kB = target: T4, GST-Co-NF-kB (Capsaspora owczarzaki, UniProt F1ARL5 200-546)
# T4 sequence: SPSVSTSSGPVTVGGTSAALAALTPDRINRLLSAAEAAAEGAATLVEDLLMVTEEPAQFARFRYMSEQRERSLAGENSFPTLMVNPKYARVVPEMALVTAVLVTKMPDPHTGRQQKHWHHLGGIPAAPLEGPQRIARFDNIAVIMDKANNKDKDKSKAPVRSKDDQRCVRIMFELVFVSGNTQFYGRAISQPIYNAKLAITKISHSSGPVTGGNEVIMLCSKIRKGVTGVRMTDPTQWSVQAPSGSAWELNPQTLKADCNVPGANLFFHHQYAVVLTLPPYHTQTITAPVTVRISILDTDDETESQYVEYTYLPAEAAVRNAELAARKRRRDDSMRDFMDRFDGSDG
# GST-Dm-Relish = target: T5, GST-Dm-Relish (Drosophila melanogaster, UniProt Q94527 99-473)
# T5 sequence: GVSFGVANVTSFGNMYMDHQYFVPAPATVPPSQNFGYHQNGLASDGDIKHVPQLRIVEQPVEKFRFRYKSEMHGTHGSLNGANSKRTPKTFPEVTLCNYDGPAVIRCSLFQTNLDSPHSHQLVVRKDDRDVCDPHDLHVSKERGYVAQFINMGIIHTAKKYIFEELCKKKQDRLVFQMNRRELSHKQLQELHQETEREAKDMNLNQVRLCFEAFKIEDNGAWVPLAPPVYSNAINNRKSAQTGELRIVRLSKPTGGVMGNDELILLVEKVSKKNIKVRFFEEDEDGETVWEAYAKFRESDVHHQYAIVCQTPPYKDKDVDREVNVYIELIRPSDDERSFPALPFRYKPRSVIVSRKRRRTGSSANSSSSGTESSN
# GST-Aq-NF-kB = target: T6, GST-Aq-NF-kB (Amphimedon queenslandica, UniProt A9Y5G7 2-389)
# T6 sequence: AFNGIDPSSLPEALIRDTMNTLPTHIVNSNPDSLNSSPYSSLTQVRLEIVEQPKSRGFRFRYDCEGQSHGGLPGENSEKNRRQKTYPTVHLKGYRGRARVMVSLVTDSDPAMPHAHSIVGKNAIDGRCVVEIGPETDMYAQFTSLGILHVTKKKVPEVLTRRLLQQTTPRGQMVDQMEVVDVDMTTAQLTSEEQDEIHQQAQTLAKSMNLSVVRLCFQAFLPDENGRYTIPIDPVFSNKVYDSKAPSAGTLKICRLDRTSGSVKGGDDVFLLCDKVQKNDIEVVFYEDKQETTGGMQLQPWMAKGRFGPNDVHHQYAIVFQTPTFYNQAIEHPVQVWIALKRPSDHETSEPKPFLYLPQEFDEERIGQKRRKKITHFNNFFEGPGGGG
# GST-Hu-p50 = GST-Hu-p50 (Homo sapiens, UniProt P19838 7-356)
# GST-Hu-p50, sequence (P19838 7-356): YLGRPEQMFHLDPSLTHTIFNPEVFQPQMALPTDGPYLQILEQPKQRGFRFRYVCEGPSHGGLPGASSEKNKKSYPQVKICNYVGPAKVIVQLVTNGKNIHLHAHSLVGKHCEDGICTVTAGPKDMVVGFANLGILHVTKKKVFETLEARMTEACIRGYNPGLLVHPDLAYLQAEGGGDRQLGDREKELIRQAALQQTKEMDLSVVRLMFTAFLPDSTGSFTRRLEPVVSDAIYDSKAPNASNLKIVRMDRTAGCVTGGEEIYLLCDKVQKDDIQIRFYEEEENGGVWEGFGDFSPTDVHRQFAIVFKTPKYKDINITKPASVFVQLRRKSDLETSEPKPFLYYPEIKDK
Sequence,binding signal (GST-Ap-NF-kB RHD),binding signal [1],binding signal [2],binding signal (GST-Co-NF-kB),binding signal (GST-Dm-Relish),binding signal (GST-Aq-NF-kB),binding signal (GST-Hu-p50)
CCGATTAACATCAACGAATTCCCTGATGTTAATCGGGTCTTGATTCGCTTGACGCTGCTG,2.81 z-score,4.07 z-score,4.93 z-score,2.64 z-score,2.28 z-score,3.08 z-score,3.08 z-score
CCGATTAACATCAAGGAGTTCCCTGATGTTAATCGGGTCTTGATTCGCTTGACGCTGCTG,3.02 z-score,2.29 z-score,1.06 z-score,1.52 z-score,5.39 z-score,4.24 z-score,2.1 z-score
CCGATTAACATCAAGTCTCCCCCTGATGTTAATCGGGTCTTGATTCGCTTGACGCTGCTG,6.67 z-score,5.33 z-score,7.25 z-score,8.63 z-score,2.82 z-score,4.5 z-score,5.75 z-score
CCGATTAACATCAAGTAATCCCCTGATGTTAATCGGGTCTTGATTCGCTTGACGCTGCTG,7.36 z-score,7.72 z-score,7.94 z-score,3.88 z-score,7.56 z-score,6.04 z-score,5.93 z-score
CCGATTAACATCAGGGATATACCTGATGTTAATCGGGTCTTGATTCGCTTGACGCTGCTG,3.17 z-score,3.3 z-score,1.91 z-score,1.14 z-score,6.4 z-score,5.31 z-score,1.99 z-score
CCGATTAACATCAAGGGGGTTTATGATGTTAATCGGGTCTTGATTCGCTTGACGCTGCTG,7.31 z-score,6.46 z-score,7.73 z-score,2.54 z-score,8.75 z-score,6.24 z-score,7.21 z-score
CCGATTAACATCAAATTTCCCACTGATGTTAATCGGGTCTTGATTCGCTTGACGCTGCTG,2.73 z-score,4.26 z-score,4.5 z-score,4.39 z-score,3.33 z-score,4.27 z-score,4.02 z-score
CCGATTAACATCAAATTATCCCCTGATGTTAATCGGGTCTTGATTCGCTTGACGCTGCTG,6.03 z-score,6.6 z-score,8.6 z-score,6.1 z-score,3.57 z-score,5.25 z-score,5.28 z-score
CCGATTAACATCAGGGGATTGTATGATGTTAATCGGGTCTTGATTCGCTTGACGCTGCTG,6.91 z-score,7.07 z-score,8.67 z-score,3.04 z-score,4.19 z-score,5.12 z-score,6.01 z-score
CCGATTAACATCAGACTTTCCCCTGATGTTAATCGGGTCTTGATTCGCTTGACGCTGCTG,6.18 z-score,7.69 z-score,8.83 z-score,7.36 z-score,4.9 z-score,6.81 z-score,5.61 z-score
CCGATTAACATCAGAATCTCCCCTGATGTTAATCGGGTCTTGATTCGCTTGACGCTGCTG,7.81 z-score,6.42 z-score,6.73 z-score,6.25 z-score,3.02 z-score,5.81 z-score,5.32 z-score
CCGATTAACATCAAATACCCCCATGATGTTAATCGGGTCTTGATTCGCTTGACGCTGCTG,6.79 z-score,4.49 z-score,4.86 z-score,5.57 z-score,3.98 z-score,4.48 z-score,5.11 z-score
CCGATTAACATCATAAACCCCCATGATGTTAATCGGGTCTTGATTCGCTTGACGCTGCTG,5.78 z-score,4.95 z-score,5.67 z-score,2.59 z-score,7.12 z-score,4.77 z-score,6.3 z-score
CCGATTAACATCACGGGGAACTCTGATGTTAATCGGGTCTTGATTCGCTTGACGCTGCTG,6.71 z-score,6.61 z-score,6.85 z-score,6.94 z-score,7.12 z-score,4.95 z-score,4.53 z-score
CCGATTAACATCACCAAATCCCCTGATGTTAATCGGGTCTTGATTCGCTTGACGCTGCTG,6.97 z-score,6.55 z-score,9.44 z-score,3.02 z-score,4.48 z-score,4.54 z-score,6.6 z-score
CCGATTAACATCAAGGGGGTATCTGATGTTAATCGGGTCTTGATTCGCTTGACGCTGCTG,6.66 z-score,4.44 z-score,4.28 z-score,3.26 z-score,3.38 z-score,4.34 z-score,4.61 z-score
CCGATTAACATCAGGAATCTCCCTGATGTTAATCGGGTCTTGATTCGCTTGACGCTGCTG,3.91 z-score,6.08 z-score,3.67 z-score,1.77 z-score,2.25 z-score,7.75 z-score,4.69 z-score
CCGATTAACATCAAATTTCCCAGTGATGTTAATCGGGTCTTGATTCGCTTGACGCTGCTG,2.47 z-score,3.48 z-score,3.63 z-score,4.39 z-score,2.71 z-score,3.48 z-score,3.07 z-score
CCGATTAACATCAAGGGGATTTCTGATGTTAATCGGGTCTTGATTCGCTTGACGCTGCTG,9.69 z-score,10.8 z-score,12.7 z-score,2.79 z-score,9.09 z-score,7.73 z-score,7.98 z-score
CCGATTAACATCAAGGAATCCCCTGATGTTAATCGGGTCTTGATTCGCTTGACGCTGCTG,9.79 z-score,9.72 z-score,10.4 z-score,3.63 z-score,10.1 z-score,7.6 z-score,7.1 z-score
CCGATTAACATCACTATATCCCCTGATGTTAATCGGGTCTTGATTCGCTTGACGCTGCTG,4.49 z-score,4.08 z-score,5.9 z-score,3.51 z-score,2.01 z-score,2.75 z-score,3.18 z-score
CCGATTAACATCACCCGGGAAACTGATGTTAATCGGGTCTTGATTCGCTTGACGCTGCTG,2.48 z-score,2.39 z-score,3.08 z-score,4.78 z-score,1.11 z-score,2.32 z-score,1.81 z-score
CCGATTAACATCAGGGAATTTTATGATGTTAATCGGGTCTTGATTCGCTTGACGCTGCTG,6.12 z-score,9.33 z-score,8.44 z-score,4.82 z-score,6.83 z-score,8.16 z-score,6.55 z-score
CCGATTAACATCACGGGAAATTCTGATGTTAATCGGGTCTTGATTCGCTTGACGCTGCTG,5.1 z-score,6.52 z-score,5.98 z-score,5.06 z-score,3.57 z-score,6.47 z-score,4.83 z-score
CCGATTAACATCAGGGGGATACCTGATGTTAATCGGGTCTTGATTCGCTTGACGCTGCTG,7.92 z-score,7.48 z-score,6.28 z-score,6.16 z-score,8.18 z-score,8.7 z-score,5.56 z-score
